Source: PubChem BioAssay (several laboratories)
In the library only some 3% were active in any assay of this set; here they are far more common.
CF NFkB inh: inhibitors of cystic fibrosis induced NF-kB | KKLEB NF-kB-GFP reporter, PAF-induced, GFP fluorescence overnight | inhibition, % at 5 µM | 0.86% of 360,000 active | AID 588850;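 active means at least 50% inhibition at 5 µM, scaled per plate between neutral and stimulator controls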;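 further: PAF is a Pseudomonas aeruginosa culture filtrate used as stimulus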
KKLEB cytotox: counter-screen for CF NF-kB inhibitors: cytotoxicity; KKLEB CF airway cells viability, ATPlite luminescence, overnight; hits give low values; cells stimulated with P. aeruginosa culture filtrate; activity change (cytotoxicity), % at 5 µM; 0.36% of 360,000 active; AID 602141;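 active means corrected activity change at or below -50% at 5 µM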
ABHD5-PLIN5 inh: ABHD5-PLIN5 protein interaction inhibition; Q00G26+Q8WTS1; inhibition, % at 4 µM; 0.78% of 360,000 active; Split G. princeps luciferase complementation, luminescence, 4 h; AID 602281;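 active means inhibition above the mean inhibition across every tested compound plus 3 SD, cut at about 22% in these data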
TRPM1 prom inh: MITF TRPM1 promoter inhibition in SK-MEL-5 cells; SK-MEL-5 TRPM1 promoter luciferase, 24 h; inhibition, % at 12.5 µM; 0.83% of 330,000 active;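 active means mean inhibition across replicates of 60% or more, whatever share of single replicates reaches that level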
Peg3 promoter: Peg3 promoter activity inhibition; HeLa PEG-Prom luciferase reporter, luminescence, overnight; inhibition, % at 20 µM; 1.7% of 360,000 active;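 active means inhibition of at least 50% at 20 µM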
HIF-2a inh: blocks HIF-2a reporter activity; AID 624352; inhibition, % at 18.8 µM; 786-0 RCC cells HIF-2a reporter, luciferase luminescence, overnight; 0.72% of 360,000 active;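 active means inhibition of the luminescence signal of 40% or more relative to plate controls, in a single-dose primary screen at 18.75 µM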
ABHD5 PLIN5 conf: confirmation of human ABHD5-PLIN5 interaction inhibitors; shares compounds with ABHD5-PLIN5 inh; biochemical ABHD5-PLIN5 interaction, luminescence; inhibition, % at 4 µM; 67% of 2,200 active; in the data active means inhibition above about 23%
HNF4 split-luc: counter-screen for ABHD5-PLIN5 inhibitors: HNF4 split-luciferase | shares compounds with ABHD5-PLIN5 inh | AID 651674 | HNF4 dimerization, luminescence, biochemical | 77% of 2,200 active | inhibition, % at 4 µM;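 active means mean inhibition across replicate wells exceeding the computed hit threshold, cut at about 13% in these data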;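 further: light from luciferase halves that rejoin when HNF4 fusion proteins dimerize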
Target sequence (P41235 whole entry, looked up, the tested form may be a part): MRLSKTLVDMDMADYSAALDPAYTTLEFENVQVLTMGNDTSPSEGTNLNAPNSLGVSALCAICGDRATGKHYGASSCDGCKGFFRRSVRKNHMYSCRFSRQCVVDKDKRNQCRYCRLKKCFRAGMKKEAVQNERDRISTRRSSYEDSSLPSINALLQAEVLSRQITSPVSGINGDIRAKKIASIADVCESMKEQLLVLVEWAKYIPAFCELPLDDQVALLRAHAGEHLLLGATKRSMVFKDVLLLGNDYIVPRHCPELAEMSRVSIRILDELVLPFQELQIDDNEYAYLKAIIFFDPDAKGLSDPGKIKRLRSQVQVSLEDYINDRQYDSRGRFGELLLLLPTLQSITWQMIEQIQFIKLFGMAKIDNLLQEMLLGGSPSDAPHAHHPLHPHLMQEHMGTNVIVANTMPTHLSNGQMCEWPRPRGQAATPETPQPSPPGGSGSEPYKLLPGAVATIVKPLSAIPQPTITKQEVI
Each line names hits and unclear results; the compound was inactive in the other large screens (follow-up assays come after a bar, where shown).

COc1ccc(C(=O)c2c(C)c3ccccc3n2CC(O)CNC(C)C)cc1 (stereo not given)	ABHD5-PLIN5 inh 26 | ABHD5 PLIN5 conf inactive | HNF4 split-luc inactive
CCOc1cccc(=O)c2c(C)n(Cc3ccco3)c(C)c12	ABHD5-PLIN5 inh 24 | ABHD5 PLIN5 conf 29 | HNF4 split-luc 55
CC(C)(C)CC(=O)NC(=S)NCc1ccccc1	none
CCOC(=O)C1=C(C)N(c2ccccc2)C(=O)/C1=C\c1ccc(O)c(OC)c1	ABHD5-PLIN5 inh 25.9 | ABHD5 PLIN5 conf 38.9 | HNF4 split-luc 48.8
Cc1ccc2c(c1C)-c1c(ccc(C)c1C)C(=O)C2=O	CF NFkB inh 86.4, KKLEB cytotox -53.3, ABHD5-PLIN5 inh 51.7, TRPM1 prom inh 107.5, Peg3 promoter 95.1, HIF-2a inh 66.0 | ABHD5 PLIN5 conf 42.8 | HNF4 split-luc 68.5
C#CCOCCOCCOCCNc1nc(N2CCN(C(=O)CCCCCCCCCCNC(=O)[C@H](CCCCN)n3cc(C)nn3)CC2)nc(N2CCN(C(=O)CCCCCCCCCCNC(=O)[C@@H]([C@H](C)O)n3cc(C)nn3)CC2)n1	ABHD5-PLIN5 inh 44, Peg3 promoter 50 | ABHD5 PLIN5 conf inactive | HNF4 split-luc inactive
Cc1ccc(/C=C/C(=O)N2CC(C)CC(C)C2)o1 (stereo not given)	ABHD5-PLIN5 inh 27.7, Peg3 promoter 75.7 | ABHD5 PLIN5 conf 23.5 | HNF4 split-luc 36.2
CCOc1ccc(CCN2C(=S)N([C@@H](CC(C)C)CN3CCC[C@@H]3CN3C(=S)NC[C@@H]3CC(C)C)C[C@@H]2Cc2ccc(O)cc2)cc1	none (no result: TRPM1 prom inh)
CCOC(=O)[C@H]1[C@H]2COc3ccc(Br)cc3[C@@H]2N2C(=O)c3c(C)cc(C)cc3NC(=O)[C@@]12C	none
CC(C)CNC(=O)C1(C)CCCN1Cc1ccc(S(C)(=O)=O)cc1 (stereo not given)	none (no result: TRPM1 prom inh)
C=CCOc1ccccc1CN1CCN(CCc2ccccc2)C(CCO)C1 (stereo not given)	none
CC(C)C[C@H]1CNC(=S)N1C[C@H]1CCCN1C[C@H](Cc1ccc(O)cc1)N1C[C@H](Cc2ccc(O)cc2)N(CCc2ccccc2)C1=S	ABHD5-PLIN5 inh 23, Peg3 promoter 94 (no result: TRPM1 prom inh) | ABHD5 PLIN5 conf inactive | HNF4 split-luc inactive
O=C(NCc1ccccc1)c1cccc(COc2ccc3c(c2)CCC3)c1	none
Cc1ccc(-n2cc(-c3ccccc3)c3c(N4CCN(C)CC4)ncnc32)cc1	ABHD5-PLIN5 inh 24.3 | ABHD5 PLIN5 conf inactive | HNF4 split-luc inactive
C#CCOCCOCCOCCNc1nc(N2CCN(C(=O)CCCCCCCCCCNC(=O)[C@@H](CCSC)n3cc(CCO)nn3)CC2)nc(N2CCN(C(=O)CCCCCCCCCCNC(=O)[C@@H]([C@H](C)O)n3cc(C)nn3)CC2)n1	ABHD5-PLIN5 inh 53 | ABHD5 PLIN5 conf inactive | HNF4 split-luc inactive
Fc1cccc2sc(Nc3nnc(-c4ccccc4)o3)nc12	none
O=C(CCCN1C(=O)/C(=C/c2ccc(F)cc2)SC1=S)NC1CCS(=O)(=O)C1 (stereo not given)	none
COc1ccc(NC(=O)c2cc(NC(=O)C3CCCCC3C(=O)O)ccc2N2CCOCC2)cc1 (stereo not given)	ABHD5-PLIN5 inh 24.5 | ABHD5 PLIN5 conf inactive | HNF4 split-luc inactive
COc1cccc(Nc2nc(C(N)CC(C)C)cs2)n1 (stereo not given)	none (no result: TRPM1 prom inh)
Cc1cc(N2CCCC2)c(F)cc1/C=C\[N+](=O)[O-]	ABHD5-PLIN5 inh 47, Peg3 promoter 79 | ABHD5 PLIN5 conf 97 | HNF4 split-luc 95
COC1=C(OC)C(=O)C(Sc2ccc3ccccc3c2)=CC1=O	ABHD5-PLIN5 inh 81, Peg3 promoter 64, HIF-2a inh 49 | ABHD5 PLIN5 conf 72 | HNF4 split-luc 104
COc1cccc(CN(C)C(=O)c2cc(COc3ccc4ncccc4c3)on2)c1	none
CC1CN(C(=O)c2ccc(NS(=O)(=O)c3ccc(C(C)(C)C)cc3)cc2)CC(C)O1 (stereo not given)	none
CN1CCN(C(=O)/C(=C/c2ccc([N+](=O)[O-])cc2)NC(=O)c2ccccc2)CC1	none
COc1ccc(NC(=O)N2CCNC(=O)C2CC(=O)Nc2ccc(F)cc2)cc1 (stereo not given)	none
COc1ccc(S(=O)(=O)CC(=O)c2cc3cc(Br)ccc3oc2=O)cc1	ABHD5-PLIN5 inh 33.1 | ABHD5 PLIN5 conf 69.8 | HNF4 split-luc 53.4
COc1cc2oc3ccc(C#Cc4ccc(N)cc4)cc3c(=O)c2cc1OC	none
Cc1ccc(-c2ccc(CN3C(C)C(=O)N(Cc4cn(Cc5ccco5)nn4)CCS3(=O)=O)cc2)cc1 (stereo not given)	none (no result: TRPM1 prom inh)
Cc1c(Cl)cc(-n2cnnn2)cc1[N+](=O)[O-]	none
Cc1ccc2ccc(C(Nc3ccccn3)c3ccccc3)c(O)c2n1 (stereo not given)	none (no result: TRPM1 prom inh)
O=C1C(=O)c2c(C(=O)c3ccccc3)coc2-c2ccccc21	ABHD5-PLIN5 inh 69 | ABHD5 PLIN5 conf 85 | HNF4 split-luc 45
COc1ccc2c(-c3ccc(S(N)(=O)=O)cc3)c(-c3ccc(S(C)(=O)=O)cc3)sc2c1	none
CSCCC(NC(=O)c1ccco1)C(=O)NNC(=O)c1n[nH]c(=O)c2ccccc12 (stereo not given)	ABHD5-PLIN5 inh 66 | ABHD5 PLIN5 conf inactive | HNF4 split-luc inactive
Cc1ccc(S(=O)(=O)Oc2ccccc2/C=N/NC(=O)c2nn(C)cc2[N+](=O)[O-])cc1	none
COc1ccc(-c2cc(C(=O)O)c3ccccc3n2)c(OC)c1	none
O=S(=O)(c1ccc(Cl)cc1)N1CCN(Cc2ccncc2)CC1	none
Cc1ccc(S(=O)(=O)N(C)c2cc(S(=O)(=O)N3CCOCC3)c(C)cc2C)cc1	none
CCCCn1c(N)c(N(CCOC)C(=O)COC(=O)COc2cc(C)c(Cl)cc2C(C)C)c(=O)[nH]c1=O	none
O=C1N/C(=C/c2ccc(N3CCOCC3)o2)C(=O)N1c1cccc(Cl)c1	CF NFkB inh 66.9, ABHD5-PLIN5 inh 69.7 | ABHD5 PLIN5 conf 70.8 | HNF4 split-luc 99.8
CCc1nc(OCc2ccco2)c2sc3nc4c(cc3c2n1)COC(C)(C)C4	ABHD5-PLIN5 inh 33 | ABHD5 PLIN5 conf 47 | HNF4 split-luc 74
CC1(C(=O)NS(=O)(=O)c2cccc(Cl)c2)CCN1C(=O)CCc1cccs1 (stereo not given)	none (no result: TRPM1 prom inh)
CC1(C(=O)Nc2cnc3ccccc3c2)CCN1Cc1ccc(-c2ccccc2)o1 (stereo not given)	ABHD5-PLIN5 inh 65.0 (no result: TRPM1 prom inh) | ABHD5 PLIN5 conf 46.5 | HNF4 split-luc 69.7
CCc1nc2c(sc3nc4c(cc32)COC(C)(C)C4)c(=O)n1Cc1ccco1	ABHD5-PLIN5 inh 28 | ABHD5 PLIN5 conf inactive | HNF4 split-luc 36
